Measured values published in PubChem BioAssay.
Active and inactive are the calls of the source.

Assays:
[1] = A549 cell viability effects, profiling panel, calcein-AM fluorescence, 48 h, basal (AID 1162); details: higher = more signal
[2] = adipocyte viability effects, profiling panel, cell-based, 3T3-L1 adipocytes, calcein-AM fluorescence, 48 h, basal (AID 1163); details: 3T3-L1 adipocytes viability, higher = more signal
[3] = HepG2 cell viability effects, profiling panel, calcein-AM fluorescence, 48 h, basal (AID 1164); details: higher = more signal
[4] = MM1S cell viability effects, profiling panel, calcein-AM fluorescence, 48 h, basal (AID 1165); details: higher = more signal;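 further: viability of MM1S multiple myeloma cells under basal unstimulated conditions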
[5] = basal RPMI8226 viability, no added stimulus, profiling panel, cell-based, calcein-AM fluorescence, 48 h, PK04 Diversity Set (AID 1166); details: RPMI8226 myeloma viability, higher = more signal;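 further: cells grown under basal conditions without added stimulus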
[6] = basal HepG2 mitochondrial membrane potential changes, profiling panel, cell-based, JC-1 fluorescence, 24 h, 100 nL compound (AID 1167); details: higher = more signal
[7] = basal 3T3-L1 adipocyte mitochondrial potential changes, profiling panel, cell-based, JC-1 fluorescence, 3T3-L1 adipocytes, 24 h, 100 nL compound (AID 1168); details: JC-1 mitochondrial fluorescence, higher = more signal, called active from +8 up or from −8 down
[8] = basal RPMI8226 mitochondrial membrane potential changes, profiling panel, cell-based, JC-1 fluorescence, 24 h, 100 nL compound (AID 1169); details: RPMI8226 myeloma, JC-1 mitochondrial potential fluorescence, higher = more signal
[9] = basal MM1S mitochondrial membrane potential changes, profiling panel, cell-based, JC-1 fluorescence, 24 h, 100 nL compound (AID 1170); details: higher = more signal
[10] = A549 lung cancer cell viability effects, profiling panel, resazurin fluorescence, 24 h, PK04 Diversity Set (AID 1171); details: higher = more signal, called active from +8 up or from −8 down
Further: test concentration not given here.

| Structure (SMILES) | z-score [1] | z-score [2] | z-score [3] | z-score [4] | z-score [5] | z-score [6] | z-score [7] | z-score [8] | z-score [9] | z-score [10] |
| --- | --- | --- | --- | --- | --- | --- | --- | --- | --- | --- |
| COC(=O)c1c2oc(c1C(=O)OC)C(=O)NC1(CCCCC1)c1cn(nn1)C[C@H](Cc1ccccc1)NC(=O)N[C@H](CO)CC2 | 0.947 | -0.0442 | 0.22 | 0.813 | 1.17 | 0.537 | 0.691 (inactive) | 0.564 | -0.887 | 1.09 (inactive) |
| CN(C)CCCCNC(=O)[C@@H]1C[C@@H]2C(=O)N[C@@H](CCCCN)C(=O)N2[C@@H]1c1ccc(O)cc1 | 0.48 | -1.51 | 0.377 | -0.388 | 0.473 | -1.58 | 0.627 (inactive) | -0.836 | -1.29 | 0.0719 (inactive) |
| O=C1C2C=CC(C(O)c3ccc(-c4ccccc4)s3)N(Nc3ccccc3)C2C(=O)N1c1ccccc1 (stereo not given) | -0.574 | -1.35 | 0.128 | -0.338 | -1.45 | -1.75 | 0.0226 (inactive) | 0.054 | -0.271 | 0.0364 (inactive) |
| Cc1c(NC(=O)/C(C#N)=C/c2cccc([N+](=O)[O-])c2)c(=O)n(-c2ccccc2)n1C | 4.01 | 1.31 | 0.461 | 0.943 | 2.4 | 0.69 | -1.08 (inactive) | -0.122 | -0.054 | -0.133 (inactive) |
| CCCC1(C(=O)OC)C=C2C(=C(c3ccccc3)C(=O)C2C)CN1 (stereo not given) | -1 | -0.446 | -0.5 | 0.136 | -1.14 | 0.0027 | -1.23 (inactive) | -0.198 | -0.949 | -0.42 (inactive) |
| COCCOC(=O)N1C(=O)[C@@]2(c3cc(C#Cc4ccc(OC)cc4)ccc31)[C@H](c1ccc(O)cc1)N1[C@H](c3ccccc3)[C@H](c3ccccc3)OC(=O)[C@H]1[C@@H]2C(=O)Nc1nc2ccccc2s1 | -0.738 | 0.967 | 0.0165 | -1.55 | -1.6 | -2.51 | -0.0239 (inactive) | -0.71 | -1.34 | -0.838 (inactive) |
| COc1ccc([Si](C)(C)[C@H]2[C@H](CCn3cc([C@H](O)c4ccccc4)nn3)O[C@@]3(C(=O)N(C)c4ccccc43)[C@@H]2C)cc1 | 0.239 | -0.233 | 0.132 | -0.615 | -1.79 | -0.602 | 0.331 (inactive) | -1.16 | -0.396 | 0.32 (inactive) |
| CCOC(=O)C1=CC[C@@H](c2ccc(C(F)(F)F)cc2)N(S(=O)(=O)c2ccc(C)cc2)[C@H]1c1ccccc1 | -0.664 | -1.01 | 0.0691 | -2.36 | -1.95 | -1.59 | 0.154 (inactive) | -1.11 | -3.18 | 0.138 (inactive) |
| CCOc1ccc(N2C(=O)CSC2c2cccc([N+](=O)[O-])c2)cc1 (stereo not given) | 1.77 | -0.704 | 1.1 | -0.119 | -0.804 | 1.61 | 0.989 (inactive) | -0.127 | -0.288 | 0.0421 (inactive) |
| CC(C)=CCCC(C)=CC(O)C1C=CC2C(=O)N(c3ccccc3)C(=O)C2N1Nc1ccc(C(C)C)cc1 (stereo not given) | -1.27 | -0.276 | -0.964 | 0.105 | -0.589 | -1.09 | -0.696 (inactive) | 0.465 | 1.06 | 0.38 (inactive) |
| C=C(CCCC)/C(=C/C[C@H](OC(C)=O)c1ccc(OCCO)cc1)c1cnc2ccccc2c1 | -0.138 | 0.0248 | -0.257 | -2.17 | -0.861 | 1.91 | -1.26 (inactive) | -0.108 | -0.552 | 1.24 (inactive) |
| CC(C)OC(=O)C=C1C[C@@H](c2cccc(Cl)c2)O[C@@H](c2cccc(Cl)c2)O1 | -1.2 | -0.0201 | -0.822 | -1.97 | -0.66 | -0.46 | 0.843 (inactive) | 0.0432 | -1.51 | 0.146 (inactive) |
| NC(=O)N1C(=O)C2C(C1=O)C1C=C(CCCO)C2C(C2CC2)N1Cc1cc2c(cc1Br)OCO2 (stereo not given) | -0.318 | 0.505 | -0.0479 | -2.42 | -0.885 | -0.258 | -0.274 (inactive) | 0.21 | -0.237 | -0.604 (inactive) |
| C#CCN1[C@@H](Cc2ccc(O)cc2)C(=O)O[C@H](Cc2ccccc2)[C@@H]1/C=C/C1CC1 | -2.82 | -0.145 | -3.44 | -3.22 | -3.96 | -3.57 | -0.0548 (inactive) | -1.23 | -0.744 | -1.01 (inactive) |
| CCCCN1CC=CC23O[C@@H]4C=CCOC(=O)[C@@H]4[C@H]2C(=O)N(CCCCCCO)[C@@H]3C1=O (stereo not given in full) | 0.327 | -1.36 | 0.215 | 0.546 | 0.569 | -0.71 | -0.228 (inactive) | 0.76 | -0.12 | -0.499 (inactive) |
| CC[C@@H]1C=C(C(=O)O)[C@H](c2ccc(C)cc2)N1S(=O)(=O)c1ccc(C)cc1 | -0.795 | -0.235 | -0.997 | 0.0477 | 0.365 | 0.0562 | 0.348 (inactive) | 0.637 | -0.643 | 0.357 (inactive) |
| O=C1C2C=CC(C(O)c3c(F)cccc3Cl)N(Nc3ccccc3F)C2C(=O)N1c1ccccc1 (stereo not given) | -0.505 | -1.08 | -0.257 | 0.278 | -0.0072 | -1.03 | -0.217 (inactive) | -0.277 | -0.298 | -0.103 (inactive) |
| COCCOC(=O)N1C(=O)[C@@]2(c3cc(C#CC4=CCCCC4)ccc31)[C@H](c1ccc(OCCO)cc1)N1[C@H](c3ccccc3)[C@H](c3ccccc3)OC(=O)[C@H]1[C@@H]2C(=O)N1CCc2cc(OC)c(OC)cc2C1 | 1.31 | 0.453 | 1.96 | 0.505 | -0.0521 | 0.578 | 2.21 (inactive) | -0.521 | -0.935 | -1.12 (inactive) |
| [N-]=[N+]=Nc1ccccc1[C@H]1OC(c2ccc(OCCCO)cc2)=N[C@@]1(CCS(=O)(=O)c1ccccc1)C(=O)NCc1ccccc1 | -0.0804 | -0.337 | -0.777 | -0.99 | -0.816 | -0.337 | -0.327 (inactive) | -0.929 | -0.673 | 1.09 (inactive) |
| C=C(C(=O)CC[C@H](OC(C)=O)c1ccccc1OCCO)C(C)C | -2.33 | -0.375 | -3.04 | -0.899 | -1.94 | -0.892 | 1.99 (inactive) | -0.621 | -1.19 | -2.7 (inactive) |
| NCCCCCCNC(=O)[C@H]1C[C@H]2C(=O)N[C@@H](Cc3ccccc3)C(=O)N2[C@H]1c1cccc(OCCO)c1 | 0.516 | 0.454 | -0.378 | 0.456 | 0.112 | -0.215 | 0.896 (inactive) | -0.802 | -0.531 | 1.21 (inactive) |
| Cc1ccc(S[C@]2(C(=O)O)CC(=O)N(C(C)C)[C@@H]2c2ccc(CO)cc2)cc1 | 0.716 | 1.07 | 1.19 | 0.266 | 0.535 | 1.36 | -0.285 (inactive) | 0.00862 | -0.317 | -0.831 (inactive) |
